# Results as given in PMC7862700, “An all-to-all approach to the identification of sequence-specific readers for epigenetic DNA modifications on cytosine”.
# How the values were obtained:
# Assay in all cases: DAPPL (digital affinity profiling via proximity ligation, sequencing); 10 mM Tris-HCl pH 7.5, 50 mM NaCl, 1 mM DTT, 4% glycerol, room temperature, 30 min; GST-TFs on glutathione beads, 16-mer random dsDNA library, 0.1% formaldehyde crosslink after washing; high values mean tight binding
# FLI1 = target: T1, FLI1 (Homo sapiens, UniProt Q01543 1-452); settings: protein: recombinant; tags: N-terminal GST; dsDNA, one strand shown
# T1 sequence: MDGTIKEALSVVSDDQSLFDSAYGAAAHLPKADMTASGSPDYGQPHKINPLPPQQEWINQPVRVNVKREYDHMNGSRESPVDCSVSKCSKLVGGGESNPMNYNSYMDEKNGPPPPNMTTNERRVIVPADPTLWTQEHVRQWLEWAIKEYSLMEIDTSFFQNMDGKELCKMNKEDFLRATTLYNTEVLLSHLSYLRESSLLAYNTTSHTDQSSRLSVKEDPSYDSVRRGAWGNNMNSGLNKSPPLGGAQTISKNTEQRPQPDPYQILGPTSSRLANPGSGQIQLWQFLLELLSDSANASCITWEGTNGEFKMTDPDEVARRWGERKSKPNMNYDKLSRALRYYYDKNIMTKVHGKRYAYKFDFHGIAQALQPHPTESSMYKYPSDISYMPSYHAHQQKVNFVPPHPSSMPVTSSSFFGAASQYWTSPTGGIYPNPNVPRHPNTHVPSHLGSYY
# Method in brief: (§1)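 GST fusions of human transcription factors were expressed in yeast and captured with glutathione beads. Once given DNA barcodes and pooled alongside a tag-only sample, they were incubated for 30 min at room temperature with 200 nmole of a random double-stranded 16-mer DNA library in Tris/NaCl/DTT/glycerol buffer, then washed, crosslinked (0.1% formaldehyde), proximity-ligated, PCR-amplified and sequenced on an Illumina NextSeq500. The binding signal of each hexamer is its read frequency for a factor divided by its frequency for the tag-only sample.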
# ELK1 = target: T2, ELK1 (Homo sapiens, UniProt P19419 1-428); settings: protein: recombinant; tags: N-terminal GST; dsDNA, one strand shown
# T2 sequence: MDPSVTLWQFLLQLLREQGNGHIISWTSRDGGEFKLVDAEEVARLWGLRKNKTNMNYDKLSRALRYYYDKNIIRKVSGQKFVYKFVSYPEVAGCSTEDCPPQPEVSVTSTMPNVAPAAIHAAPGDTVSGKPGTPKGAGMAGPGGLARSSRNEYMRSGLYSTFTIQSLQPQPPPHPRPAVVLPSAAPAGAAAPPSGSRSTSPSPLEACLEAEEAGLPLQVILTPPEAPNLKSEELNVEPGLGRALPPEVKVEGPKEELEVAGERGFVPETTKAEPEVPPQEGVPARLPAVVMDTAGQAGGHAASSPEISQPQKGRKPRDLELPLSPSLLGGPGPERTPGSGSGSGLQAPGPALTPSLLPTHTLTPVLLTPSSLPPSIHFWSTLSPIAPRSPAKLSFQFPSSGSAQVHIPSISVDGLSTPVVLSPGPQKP
# Method in brief: as §1
# GABPA = target: T3, GABPA (Homo sapiens, UniProt Q06546 1-454); settings: protein: recombinant; tags: N-terminal GST; dsDNA, one strand shown
# T3 sequence: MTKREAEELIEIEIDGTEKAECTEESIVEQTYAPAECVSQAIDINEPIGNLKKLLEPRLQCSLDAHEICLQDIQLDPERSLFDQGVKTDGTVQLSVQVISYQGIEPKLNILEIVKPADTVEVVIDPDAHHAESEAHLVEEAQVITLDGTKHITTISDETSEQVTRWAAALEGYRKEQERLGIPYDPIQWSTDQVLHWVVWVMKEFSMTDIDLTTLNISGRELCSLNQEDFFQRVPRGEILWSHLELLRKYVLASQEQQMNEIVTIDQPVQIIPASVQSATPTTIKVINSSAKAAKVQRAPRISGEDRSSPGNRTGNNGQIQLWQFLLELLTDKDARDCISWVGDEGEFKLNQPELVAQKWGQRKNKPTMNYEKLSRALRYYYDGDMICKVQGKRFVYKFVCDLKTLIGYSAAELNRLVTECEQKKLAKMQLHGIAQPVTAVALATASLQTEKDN
# Method in brief: as §1
# ERG = target: T4, ERG (Homo sapiens, UniProt P11308 1-479); settings: protein: recombinant; tags: N-terminal GST; dsDNA, one strand shown
# T4 sequence: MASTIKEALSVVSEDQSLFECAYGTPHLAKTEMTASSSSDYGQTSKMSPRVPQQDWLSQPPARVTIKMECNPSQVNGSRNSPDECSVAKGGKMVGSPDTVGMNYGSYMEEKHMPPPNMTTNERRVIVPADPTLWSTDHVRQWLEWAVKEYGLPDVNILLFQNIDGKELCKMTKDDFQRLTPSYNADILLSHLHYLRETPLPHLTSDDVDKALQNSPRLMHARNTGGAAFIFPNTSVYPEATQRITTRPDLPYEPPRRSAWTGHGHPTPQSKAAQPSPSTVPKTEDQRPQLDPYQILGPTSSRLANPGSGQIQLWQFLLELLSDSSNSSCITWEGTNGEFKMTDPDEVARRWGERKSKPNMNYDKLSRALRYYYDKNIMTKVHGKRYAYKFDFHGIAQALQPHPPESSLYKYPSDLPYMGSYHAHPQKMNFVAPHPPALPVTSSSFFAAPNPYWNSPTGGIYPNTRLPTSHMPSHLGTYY
# Method in brief: as §1
# ELF1 = ELF1 (Homo sapiens, UniProt P32519 1-619); settings: protein: recombinant; tags: N-terminal GST; dsDNA, one strand shown
# Chain of ELF1 (P32519 whole entry): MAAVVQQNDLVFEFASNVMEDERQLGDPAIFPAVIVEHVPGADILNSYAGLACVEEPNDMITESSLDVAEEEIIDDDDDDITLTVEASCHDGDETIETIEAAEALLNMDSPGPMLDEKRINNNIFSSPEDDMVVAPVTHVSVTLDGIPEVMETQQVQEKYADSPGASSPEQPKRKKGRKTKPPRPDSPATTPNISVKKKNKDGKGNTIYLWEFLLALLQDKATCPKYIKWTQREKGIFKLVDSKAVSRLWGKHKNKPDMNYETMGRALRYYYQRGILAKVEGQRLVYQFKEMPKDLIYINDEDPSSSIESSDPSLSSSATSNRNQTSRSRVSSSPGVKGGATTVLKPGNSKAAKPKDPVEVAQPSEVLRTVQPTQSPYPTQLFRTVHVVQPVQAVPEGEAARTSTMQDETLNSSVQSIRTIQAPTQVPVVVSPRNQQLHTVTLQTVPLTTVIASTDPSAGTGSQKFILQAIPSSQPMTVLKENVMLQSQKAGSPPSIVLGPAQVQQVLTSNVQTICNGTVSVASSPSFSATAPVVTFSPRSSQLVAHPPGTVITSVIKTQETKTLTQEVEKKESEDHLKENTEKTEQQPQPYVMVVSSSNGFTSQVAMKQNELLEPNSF
# Method in brief: as §1
# EHF = target: T5, EHF (Homo sapiens, UniProt Q9NZC4 1-300); settings: protein: recombinant; tags: N-terminal GST; dsDNA, one strand shown
# T5 sequence: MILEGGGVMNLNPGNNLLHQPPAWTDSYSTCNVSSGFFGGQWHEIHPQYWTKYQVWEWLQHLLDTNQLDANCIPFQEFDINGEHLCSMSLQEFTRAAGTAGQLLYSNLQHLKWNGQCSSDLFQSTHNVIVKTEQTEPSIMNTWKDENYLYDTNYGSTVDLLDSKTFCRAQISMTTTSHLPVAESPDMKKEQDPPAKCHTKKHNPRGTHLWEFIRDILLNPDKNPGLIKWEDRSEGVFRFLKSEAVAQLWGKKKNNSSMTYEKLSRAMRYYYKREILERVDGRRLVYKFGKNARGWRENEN
# Method in brief: as §1
# SPI1 = SPI1 (Homo sapiens, UniProt P17947 1-270); settings: protein: recombinant; tags: N-terminal GST; dsDNA, one strand shown
# Method in brief: as §1
# ELK3 = target: T6, ELK3 (Homo sapiens, UniProt P41970 1-407); settings: protein: recombinant; tags: N-terminal GST; dsDNA, one strand shown
# T6 sequence: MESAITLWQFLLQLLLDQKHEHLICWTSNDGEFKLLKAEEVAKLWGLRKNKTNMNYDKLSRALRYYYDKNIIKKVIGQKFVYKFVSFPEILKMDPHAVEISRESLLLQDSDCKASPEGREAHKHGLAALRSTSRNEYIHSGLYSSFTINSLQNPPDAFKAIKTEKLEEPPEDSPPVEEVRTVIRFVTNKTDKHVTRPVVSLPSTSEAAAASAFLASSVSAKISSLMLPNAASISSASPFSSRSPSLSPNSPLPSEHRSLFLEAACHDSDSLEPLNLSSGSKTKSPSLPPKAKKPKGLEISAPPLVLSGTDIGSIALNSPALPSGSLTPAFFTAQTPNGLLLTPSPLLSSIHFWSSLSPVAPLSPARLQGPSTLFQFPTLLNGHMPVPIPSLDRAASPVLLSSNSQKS
# Method in brief: as §1
# FEV = target: T7, FEV (Homo sapiens, UniProt Q99581 1-238); settings: protein: recombinant; tags: N-terminal GST; dsDNA, one strand shown
# T7 sequence: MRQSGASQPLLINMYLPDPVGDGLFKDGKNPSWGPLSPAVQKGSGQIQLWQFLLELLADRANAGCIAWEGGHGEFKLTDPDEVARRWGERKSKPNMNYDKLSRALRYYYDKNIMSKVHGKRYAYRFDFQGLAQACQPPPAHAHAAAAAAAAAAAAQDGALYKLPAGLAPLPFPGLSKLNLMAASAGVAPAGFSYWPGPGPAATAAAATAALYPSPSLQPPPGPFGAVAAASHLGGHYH
# Method in brief: as §1
# ETV5 = ETV5 (Homo sapiens, UniProt P41161 1-510); settings: protein: recombinant; tags: N-terminal GST; dsDNA, one strand shown
# Chain of ETV5 (P41161 whole entry): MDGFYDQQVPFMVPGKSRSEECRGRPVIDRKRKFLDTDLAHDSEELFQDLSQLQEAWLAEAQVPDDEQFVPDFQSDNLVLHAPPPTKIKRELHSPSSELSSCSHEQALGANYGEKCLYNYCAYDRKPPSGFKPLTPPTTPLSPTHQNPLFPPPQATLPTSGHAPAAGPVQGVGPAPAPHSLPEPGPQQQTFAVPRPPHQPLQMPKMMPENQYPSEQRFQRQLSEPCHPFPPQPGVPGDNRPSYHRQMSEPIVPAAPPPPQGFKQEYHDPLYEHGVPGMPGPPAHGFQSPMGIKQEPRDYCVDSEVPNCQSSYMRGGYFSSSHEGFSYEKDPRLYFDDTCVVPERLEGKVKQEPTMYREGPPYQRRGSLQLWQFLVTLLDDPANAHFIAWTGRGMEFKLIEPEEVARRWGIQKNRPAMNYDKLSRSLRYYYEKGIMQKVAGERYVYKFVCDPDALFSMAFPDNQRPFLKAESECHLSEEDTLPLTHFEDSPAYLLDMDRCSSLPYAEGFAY
# Method in brief: as §1
# HSF1 = HSF1 (Homo sapiens, UniProt Q00613 1-529); settings: protein: recombinant; tags: N-terminal GST; chain copies: 3; dsDNA, one strand shown
# Chain of HSF1 (Q00613 whole entry): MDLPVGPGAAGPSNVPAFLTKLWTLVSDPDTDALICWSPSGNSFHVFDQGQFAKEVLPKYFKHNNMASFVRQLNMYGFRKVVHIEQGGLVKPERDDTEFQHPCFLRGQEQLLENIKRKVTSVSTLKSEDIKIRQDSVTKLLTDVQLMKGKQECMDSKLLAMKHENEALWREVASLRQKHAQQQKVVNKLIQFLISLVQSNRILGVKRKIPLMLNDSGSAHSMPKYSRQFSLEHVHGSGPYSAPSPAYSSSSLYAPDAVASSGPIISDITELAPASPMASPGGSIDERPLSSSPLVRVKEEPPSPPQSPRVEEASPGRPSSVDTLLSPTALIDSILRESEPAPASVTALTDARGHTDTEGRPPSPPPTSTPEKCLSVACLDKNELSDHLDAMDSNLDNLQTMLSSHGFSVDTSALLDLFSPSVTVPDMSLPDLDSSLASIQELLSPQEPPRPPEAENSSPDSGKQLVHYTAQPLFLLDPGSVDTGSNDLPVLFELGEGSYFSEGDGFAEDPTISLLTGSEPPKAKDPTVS
# Method in brief: as §1
# SPIC = target: T8, SPIC (Homo sapiens, UniProt Q8N5J4 1-248); settings: protein: recombinant; tags: N-terminal GST; dsDNA, one strand shown
# T8 sequence: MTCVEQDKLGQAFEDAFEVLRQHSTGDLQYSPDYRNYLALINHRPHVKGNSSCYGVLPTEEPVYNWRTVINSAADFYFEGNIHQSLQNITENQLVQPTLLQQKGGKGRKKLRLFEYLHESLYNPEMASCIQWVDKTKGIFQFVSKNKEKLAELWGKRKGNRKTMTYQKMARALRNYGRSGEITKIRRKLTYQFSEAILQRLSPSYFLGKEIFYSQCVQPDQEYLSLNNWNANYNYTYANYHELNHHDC
# Method in brief: as §1
# ELF4 = ELF4 (Homo sapiens, UniProt Q99607 1-663); settings: protein: recombinant; tags: N-terminal GST; dsDNA, one strand shown
# Chain of ELF4 (Q99607 whole entry): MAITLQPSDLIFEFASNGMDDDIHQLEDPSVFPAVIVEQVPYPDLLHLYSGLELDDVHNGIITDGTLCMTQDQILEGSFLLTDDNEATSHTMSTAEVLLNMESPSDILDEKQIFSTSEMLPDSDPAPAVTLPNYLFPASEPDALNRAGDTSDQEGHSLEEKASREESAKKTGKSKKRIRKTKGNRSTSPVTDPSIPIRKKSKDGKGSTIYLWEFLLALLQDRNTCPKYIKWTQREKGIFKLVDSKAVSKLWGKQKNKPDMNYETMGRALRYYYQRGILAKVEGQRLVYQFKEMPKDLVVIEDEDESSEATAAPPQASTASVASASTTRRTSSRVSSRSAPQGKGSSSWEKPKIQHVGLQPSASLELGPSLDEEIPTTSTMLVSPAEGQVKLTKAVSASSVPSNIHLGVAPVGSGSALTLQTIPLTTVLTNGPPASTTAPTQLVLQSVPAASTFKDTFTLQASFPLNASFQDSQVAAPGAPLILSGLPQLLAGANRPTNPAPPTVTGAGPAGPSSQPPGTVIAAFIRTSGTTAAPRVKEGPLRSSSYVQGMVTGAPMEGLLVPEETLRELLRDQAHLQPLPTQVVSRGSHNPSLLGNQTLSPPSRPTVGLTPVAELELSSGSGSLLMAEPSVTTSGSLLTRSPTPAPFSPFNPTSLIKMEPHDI
# Method in brief: as §1
# ELK4 = target: T9, ELK4 (Homo sapiens, UniProt P28324-2 1-405); settings: protein: recombinant; tags: N-terminal GST; dsDNA, one strand shown
# T9 sequence: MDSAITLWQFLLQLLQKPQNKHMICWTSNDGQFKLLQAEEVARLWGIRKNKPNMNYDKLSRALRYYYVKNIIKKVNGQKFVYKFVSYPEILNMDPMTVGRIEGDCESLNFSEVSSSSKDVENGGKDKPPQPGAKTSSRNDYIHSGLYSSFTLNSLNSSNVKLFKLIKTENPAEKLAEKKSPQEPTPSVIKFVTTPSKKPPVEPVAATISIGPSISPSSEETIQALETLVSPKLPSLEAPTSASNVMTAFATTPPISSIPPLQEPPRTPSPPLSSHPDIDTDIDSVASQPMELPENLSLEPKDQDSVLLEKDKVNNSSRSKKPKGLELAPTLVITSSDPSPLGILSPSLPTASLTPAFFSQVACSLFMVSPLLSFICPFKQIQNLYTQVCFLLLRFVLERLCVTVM
# Method in brief: as §1
# ETV2 = target: T10, ETV2 (Homo sapiens, UniProt O00321 1-342); settings: protein: recombinant; tags: N-terminal GST; dsDNA, one strand shown
# T10 sequence: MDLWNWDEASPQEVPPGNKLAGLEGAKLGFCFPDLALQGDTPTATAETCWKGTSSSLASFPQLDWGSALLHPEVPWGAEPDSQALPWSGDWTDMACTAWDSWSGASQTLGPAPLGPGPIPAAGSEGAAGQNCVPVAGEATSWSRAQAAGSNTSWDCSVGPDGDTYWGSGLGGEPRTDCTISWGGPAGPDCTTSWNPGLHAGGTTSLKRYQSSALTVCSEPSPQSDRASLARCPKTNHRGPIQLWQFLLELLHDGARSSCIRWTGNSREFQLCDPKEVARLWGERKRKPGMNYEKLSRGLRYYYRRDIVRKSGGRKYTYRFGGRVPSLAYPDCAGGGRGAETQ
# Method in brief: as §1
# ELF3 = target: T11, ELF3 (Homo sapiens, UniProt P78545 1-371); settings: protein: recombinant; tags: N-terminal GST; dsDNA, one strand shown
# T11 sequence: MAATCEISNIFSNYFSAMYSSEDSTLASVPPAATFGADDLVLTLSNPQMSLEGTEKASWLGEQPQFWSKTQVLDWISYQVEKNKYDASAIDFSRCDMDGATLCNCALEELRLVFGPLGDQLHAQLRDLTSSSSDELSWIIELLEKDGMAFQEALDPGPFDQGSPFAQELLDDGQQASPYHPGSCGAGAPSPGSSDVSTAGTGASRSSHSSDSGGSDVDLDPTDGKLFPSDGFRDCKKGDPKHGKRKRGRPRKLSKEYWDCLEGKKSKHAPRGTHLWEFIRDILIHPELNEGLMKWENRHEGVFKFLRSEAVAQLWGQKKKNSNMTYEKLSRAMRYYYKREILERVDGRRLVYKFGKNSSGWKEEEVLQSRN
# Method in brief: as §1
# ETV1 = ETV1 (Homo sapiens, UniProt P50549 1-477); settings: protein: recombinant; tags: N-terminal GST; dsDNA, one strand shown
# Chain of ETV1 (P50549 whole entry): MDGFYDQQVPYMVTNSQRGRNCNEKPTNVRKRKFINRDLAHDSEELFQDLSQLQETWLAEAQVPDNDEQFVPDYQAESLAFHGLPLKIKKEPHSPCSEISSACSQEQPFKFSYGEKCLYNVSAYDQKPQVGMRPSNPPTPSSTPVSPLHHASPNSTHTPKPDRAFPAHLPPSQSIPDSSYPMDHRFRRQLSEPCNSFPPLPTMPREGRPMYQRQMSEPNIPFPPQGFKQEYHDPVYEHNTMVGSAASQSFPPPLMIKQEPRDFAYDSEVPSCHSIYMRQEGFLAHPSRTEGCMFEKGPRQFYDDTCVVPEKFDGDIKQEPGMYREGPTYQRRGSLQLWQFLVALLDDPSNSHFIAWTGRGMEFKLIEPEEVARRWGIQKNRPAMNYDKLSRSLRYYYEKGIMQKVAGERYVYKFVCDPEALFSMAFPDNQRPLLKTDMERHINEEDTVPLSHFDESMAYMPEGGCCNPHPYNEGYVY
# Method in brief: as §1
sequence,measurement,setting,value
CATGAA,binding signal,FLI1,"1.08 fold enrichment (6-mer frequency, TF over GST control)"
same,binding signal,ELK1,"1.16 fold enrichment (6-mer frequency, TF over GST control)"
same,binding signal,GABPA,"1.03 fold enrichment (6-mer frequency, TF over GST control)"
same,binding signal,ERG,"1.07 fold enrichment (6-mer frequency, TF over GST control)"
same,binding signal,ELF1,"1.06 fold enrichment (6-mer frequency, TF over GST control)"
same,binding signal,EHF,"1.15 fold enrichment (6-mer frequency, TF over GST control)"
same,binding signal,SPI1,"1.04 fold enrichment (6-mer frequency, TF over GST control)"
same,binding signal,ELK3,"1.11 fold enrichment (6-mer frequency, TF over GST control)"
same,binding signal,FEV,"1.03 fold enrichment (6-mer frequency, TF over GST control)"
same,binding signal,ETV5,"1.07 fold enrichment (6-mer frequency, TF over GST control)"
same,binding signal,HSF1,"1.05 fold enrichment (6-mer frequency, TF over GST control)"
same,binding signal,SPIC,"1.16 fold enrichment (6-mer frequency, TF over GST control)"
same,binding signal,ELF4,"1.1 fold enrichment (6-mer frequency, TF over GST control)"
same,binding signal,ELK4,"1.11 fold enrichment (6-mer frequency, TF over GST control)"
same,binding signal,ETV2,"1.06 fold enrichment (6-mer frequency, TF over GST control)"
same,binding signal,ELF3,"1.15 fold enrichment (6-mer frequency, TF over GST control)"
same,binding signal,ETV1,"1.08 fold enrichment (6-mer frequency, TF over GST control)"
